Among the data in ChEMBL document CHEMBL4649994 are ΔTm values, retold here.

A word on the ΔTm: it is the change in melting temperature against a reference sample.

This test concerns the target T1, Transcription intermediary factor 1-alpha (Homo sapiens) (UniProt O15164).
T1 sequence (whole entry): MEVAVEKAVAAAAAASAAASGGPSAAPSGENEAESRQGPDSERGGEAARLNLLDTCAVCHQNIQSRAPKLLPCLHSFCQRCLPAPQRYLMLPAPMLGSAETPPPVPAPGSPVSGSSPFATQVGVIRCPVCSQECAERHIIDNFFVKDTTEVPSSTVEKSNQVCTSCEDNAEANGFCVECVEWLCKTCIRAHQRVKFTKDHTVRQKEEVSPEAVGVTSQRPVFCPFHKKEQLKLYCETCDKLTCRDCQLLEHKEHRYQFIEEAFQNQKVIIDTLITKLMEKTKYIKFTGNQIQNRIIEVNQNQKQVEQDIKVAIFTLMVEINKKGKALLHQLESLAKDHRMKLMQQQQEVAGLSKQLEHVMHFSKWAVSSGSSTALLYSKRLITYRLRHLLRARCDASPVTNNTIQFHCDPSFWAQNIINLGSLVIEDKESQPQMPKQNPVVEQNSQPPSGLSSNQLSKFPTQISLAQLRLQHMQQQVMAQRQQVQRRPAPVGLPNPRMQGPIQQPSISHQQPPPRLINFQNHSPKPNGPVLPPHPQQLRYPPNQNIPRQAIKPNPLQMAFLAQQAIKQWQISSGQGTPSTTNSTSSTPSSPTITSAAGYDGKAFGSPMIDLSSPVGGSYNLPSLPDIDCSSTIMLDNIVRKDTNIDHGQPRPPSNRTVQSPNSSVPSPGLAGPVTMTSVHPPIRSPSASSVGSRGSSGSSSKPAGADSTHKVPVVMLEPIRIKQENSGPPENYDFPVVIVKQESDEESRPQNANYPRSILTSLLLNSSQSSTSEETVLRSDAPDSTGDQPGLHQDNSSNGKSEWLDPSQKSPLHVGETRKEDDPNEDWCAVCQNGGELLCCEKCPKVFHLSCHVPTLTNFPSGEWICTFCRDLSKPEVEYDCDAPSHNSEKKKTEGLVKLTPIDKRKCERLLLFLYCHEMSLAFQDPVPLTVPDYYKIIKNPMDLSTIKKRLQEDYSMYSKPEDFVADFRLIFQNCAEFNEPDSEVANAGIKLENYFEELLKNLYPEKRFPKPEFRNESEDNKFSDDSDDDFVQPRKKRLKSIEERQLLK
The following applies: Compound concentration 10.0 uM, Protein concentration 2.0 uM.

For `COc1ccccc1S(=O)(=O)Nc1ccc2c(c1)CN(C)C(=O)N2`, the ΔTm amounted to 0.62 °C.
